Assay results as given in paper PMC7862700, “An all-to-all approach to the identification of sequence-specific readers for epigenetic DNA modifications on cytosine”.

Key:
Assay in all cases: DAPPL (digital affinity profiling via proximity ligation, sequencing); 10 mM Tris-HCl pH 7.5, 50 mM NaCl, 1 mM DTT, 4% glycerol, room temperature, 30 min; GST-TFs on glutathione beads, 16-mer random dsDNA library, 0.1% formaldehyde crosslink after washing; high values mean tight binding
[1] = target: T1, FEV (Homo sapiens, UniProt Q99581 1-238); conditions: protein: recombinant; tags: N-terminal GST; dsDNA, one strand shown
T1 sequence: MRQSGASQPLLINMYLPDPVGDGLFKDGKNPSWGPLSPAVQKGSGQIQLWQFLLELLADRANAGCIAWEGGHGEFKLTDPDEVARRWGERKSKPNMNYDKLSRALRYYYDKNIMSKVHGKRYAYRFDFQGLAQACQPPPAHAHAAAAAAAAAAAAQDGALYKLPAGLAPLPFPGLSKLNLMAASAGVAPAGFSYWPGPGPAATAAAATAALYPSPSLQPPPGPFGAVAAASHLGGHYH
Method in brief: (§1)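 Sequencing on an Illumina NextSeq500 followed washing, crosslinking with 0.1% formaldehyde, proximity ligation (BsaI/T4 ligase, 1 h, 37 °C) and PCR amplification of pools that had been incubated for 30 min at room temperature with 200 nmole of a random double-stranded 16-mer DNA library in Tris/NaCl/DTT/glycerol buffer. Each pool held DNA-barcoded human transcription factors, expressed in yeast as GST fusions and captured on glutathione beads, plus a tag-only sample. Binding signal is a hexamer's read frequency for a factor divided by its frequency in the tag-only sample.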

[2] = target: ETV5 (Homo sapiens, UniProt P41161 1-510); conditions: protein: recombinant; tags: N-terminal GST; dsDNA, one strand shown
ETV5, sequence (P41161 whole entry): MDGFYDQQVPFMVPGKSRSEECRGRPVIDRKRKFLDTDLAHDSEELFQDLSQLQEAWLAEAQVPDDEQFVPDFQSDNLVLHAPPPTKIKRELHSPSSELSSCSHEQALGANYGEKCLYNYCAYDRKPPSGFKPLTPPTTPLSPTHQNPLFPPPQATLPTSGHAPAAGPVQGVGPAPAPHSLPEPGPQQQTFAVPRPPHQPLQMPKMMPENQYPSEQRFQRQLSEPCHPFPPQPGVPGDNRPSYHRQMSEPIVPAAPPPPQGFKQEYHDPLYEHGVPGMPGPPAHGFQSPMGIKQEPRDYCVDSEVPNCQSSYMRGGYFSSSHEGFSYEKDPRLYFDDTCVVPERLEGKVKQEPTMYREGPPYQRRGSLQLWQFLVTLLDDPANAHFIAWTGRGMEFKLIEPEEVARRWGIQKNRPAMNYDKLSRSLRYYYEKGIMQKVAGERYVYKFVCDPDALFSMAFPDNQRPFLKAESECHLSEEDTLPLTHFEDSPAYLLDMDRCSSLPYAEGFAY
Method in brief: as §1

[3] = target: HSF1 (Homo sapiens, UniProt Q00613 1-529); conditions: protein: recombinant; tags: N-terminal GST; chain copies: 3; dsDNA, one strand shown
HSF1, sequence (Q00613 whole entry): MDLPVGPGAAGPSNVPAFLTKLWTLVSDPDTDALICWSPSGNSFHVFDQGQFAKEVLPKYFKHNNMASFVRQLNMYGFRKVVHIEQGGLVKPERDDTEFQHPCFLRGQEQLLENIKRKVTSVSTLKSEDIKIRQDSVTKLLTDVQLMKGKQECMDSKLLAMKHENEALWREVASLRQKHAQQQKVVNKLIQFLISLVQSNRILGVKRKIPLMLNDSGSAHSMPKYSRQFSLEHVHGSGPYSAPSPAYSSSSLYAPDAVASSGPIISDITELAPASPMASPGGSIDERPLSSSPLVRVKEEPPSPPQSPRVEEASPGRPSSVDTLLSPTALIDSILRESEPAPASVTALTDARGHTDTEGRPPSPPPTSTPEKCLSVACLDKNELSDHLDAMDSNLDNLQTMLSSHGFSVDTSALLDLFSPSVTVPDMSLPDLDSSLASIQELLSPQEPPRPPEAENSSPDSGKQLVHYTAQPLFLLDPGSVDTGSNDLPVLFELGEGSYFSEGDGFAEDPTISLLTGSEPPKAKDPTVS
Method in brief: as §1

[4] = target: T2, ELK4 (Homo sapiens, UniProt P28324-2 1-405); conditions: protein: recombinant; tags: N-terminal GST; dsDNA, one strand shown
T2 sequence: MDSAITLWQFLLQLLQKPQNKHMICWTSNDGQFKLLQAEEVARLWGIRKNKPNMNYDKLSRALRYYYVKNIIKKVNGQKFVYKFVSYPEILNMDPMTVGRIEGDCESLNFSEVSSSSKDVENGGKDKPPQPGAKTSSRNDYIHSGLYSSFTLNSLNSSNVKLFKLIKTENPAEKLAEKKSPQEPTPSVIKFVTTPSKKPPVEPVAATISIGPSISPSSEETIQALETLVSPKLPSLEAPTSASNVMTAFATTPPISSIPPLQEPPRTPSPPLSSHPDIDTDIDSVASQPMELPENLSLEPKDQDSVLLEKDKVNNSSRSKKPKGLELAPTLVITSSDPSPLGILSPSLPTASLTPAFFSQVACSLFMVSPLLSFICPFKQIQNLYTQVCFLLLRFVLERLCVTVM
Method in brief: as §1

[5] = target: T3, ELF3 (Homo sapiens, UniProt P78545 1-371); conditions: protein: recombinant; tags: N-terminal GST; dsDNA, one strand shown
T3 sequence: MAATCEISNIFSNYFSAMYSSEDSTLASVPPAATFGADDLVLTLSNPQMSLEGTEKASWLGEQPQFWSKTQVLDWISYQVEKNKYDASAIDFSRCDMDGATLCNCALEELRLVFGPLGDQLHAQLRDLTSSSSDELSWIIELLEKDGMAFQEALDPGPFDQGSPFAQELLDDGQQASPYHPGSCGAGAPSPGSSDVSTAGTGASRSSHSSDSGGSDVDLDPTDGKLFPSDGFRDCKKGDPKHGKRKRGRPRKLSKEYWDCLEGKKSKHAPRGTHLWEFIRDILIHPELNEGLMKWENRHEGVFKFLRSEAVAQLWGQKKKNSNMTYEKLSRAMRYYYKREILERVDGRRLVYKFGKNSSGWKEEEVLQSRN
Method in brief: as §1

[6] = target: CRX (Homo sapiens, UniProt O43186 1-299); conditions: protein: recombinant; tags: N-terminal GST; dsDNA, one strand shown
CRX, sequence (O43186 whole entry): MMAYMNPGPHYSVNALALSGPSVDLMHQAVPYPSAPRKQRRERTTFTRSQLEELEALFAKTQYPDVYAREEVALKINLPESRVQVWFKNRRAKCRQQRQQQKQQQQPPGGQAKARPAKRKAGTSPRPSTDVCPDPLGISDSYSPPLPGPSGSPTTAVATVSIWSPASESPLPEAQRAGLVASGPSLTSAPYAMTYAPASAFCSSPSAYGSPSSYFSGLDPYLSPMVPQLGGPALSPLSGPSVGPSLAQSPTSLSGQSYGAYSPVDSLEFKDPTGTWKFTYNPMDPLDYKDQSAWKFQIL
Method in brief: as §1

[7] = target: ETV1 (Homo sapiens, UniProt P50549 1-477); conditions: protein: recombinant; tags: N-terminal GST; dsDNA, one strand shown
ETV1, sequence (P50549 whole entry): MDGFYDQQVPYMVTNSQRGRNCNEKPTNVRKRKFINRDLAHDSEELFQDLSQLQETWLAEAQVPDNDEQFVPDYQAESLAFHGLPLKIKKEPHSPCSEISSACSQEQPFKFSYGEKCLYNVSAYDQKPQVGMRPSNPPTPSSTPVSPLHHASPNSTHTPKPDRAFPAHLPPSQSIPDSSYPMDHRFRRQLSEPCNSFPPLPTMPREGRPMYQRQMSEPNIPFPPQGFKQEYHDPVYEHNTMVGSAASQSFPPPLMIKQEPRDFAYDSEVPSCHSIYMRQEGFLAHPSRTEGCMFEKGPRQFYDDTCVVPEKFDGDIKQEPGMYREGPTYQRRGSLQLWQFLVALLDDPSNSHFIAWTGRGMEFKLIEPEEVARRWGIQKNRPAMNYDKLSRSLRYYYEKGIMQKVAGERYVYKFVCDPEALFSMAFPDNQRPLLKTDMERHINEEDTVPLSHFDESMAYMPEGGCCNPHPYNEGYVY
Method in brief: as §1

[8] = target: T4, ERF (Homo sapiens, UniProt P50548 1-548); conditions: protein: recombinant; tags: N-terminal GST; dsDNA, one strand shown
T4 sequence: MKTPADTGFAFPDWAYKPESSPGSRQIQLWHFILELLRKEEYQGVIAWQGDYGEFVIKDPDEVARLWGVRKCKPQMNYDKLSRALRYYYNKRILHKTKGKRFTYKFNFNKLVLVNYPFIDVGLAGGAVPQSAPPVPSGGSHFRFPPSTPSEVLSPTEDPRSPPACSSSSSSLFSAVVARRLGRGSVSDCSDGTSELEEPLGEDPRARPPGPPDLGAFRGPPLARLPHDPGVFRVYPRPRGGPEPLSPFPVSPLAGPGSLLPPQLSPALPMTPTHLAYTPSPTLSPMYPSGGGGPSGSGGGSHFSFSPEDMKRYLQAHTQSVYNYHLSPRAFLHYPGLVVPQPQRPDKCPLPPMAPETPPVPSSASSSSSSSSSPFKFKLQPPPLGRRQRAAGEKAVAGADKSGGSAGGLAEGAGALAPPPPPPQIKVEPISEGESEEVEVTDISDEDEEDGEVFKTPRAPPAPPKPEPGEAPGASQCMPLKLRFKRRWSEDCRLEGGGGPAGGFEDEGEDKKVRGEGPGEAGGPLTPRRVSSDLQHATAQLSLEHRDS
Method in brief: as §1

[9] = target: T5, ETS2 (Homo sapiens, UniProt P15036 1-469); conditions: protein: recombinant; tags: N-terminal GST; dsDNA, one strand shown
T5 sequence: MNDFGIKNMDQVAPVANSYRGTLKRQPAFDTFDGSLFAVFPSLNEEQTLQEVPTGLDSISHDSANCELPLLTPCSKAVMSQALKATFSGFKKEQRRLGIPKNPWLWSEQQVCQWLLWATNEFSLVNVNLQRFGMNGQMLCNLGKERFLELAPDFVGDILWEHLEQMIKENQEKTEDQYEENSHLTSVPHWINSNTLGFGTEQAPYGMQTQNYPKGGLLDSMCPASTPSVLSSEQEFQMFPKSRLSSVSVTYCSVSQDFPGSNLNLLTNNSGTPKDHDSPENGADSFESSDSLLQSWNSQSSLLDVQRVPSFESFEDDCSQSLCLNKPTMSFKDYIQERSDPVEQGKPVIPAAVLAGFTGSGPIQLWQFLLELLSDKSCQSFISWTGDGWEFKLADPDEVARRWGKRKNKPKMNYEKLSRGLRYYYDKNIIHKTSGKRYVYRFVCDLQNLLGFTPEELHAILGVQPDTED
Method in brief: as §1

[10] = target: T6, SPDEF (Homo sapiens, UniProt O95238 1-335); conditions: protein: recombinant; tags: N-terminal GST; dsDNA, one strand shown
T6 sequence: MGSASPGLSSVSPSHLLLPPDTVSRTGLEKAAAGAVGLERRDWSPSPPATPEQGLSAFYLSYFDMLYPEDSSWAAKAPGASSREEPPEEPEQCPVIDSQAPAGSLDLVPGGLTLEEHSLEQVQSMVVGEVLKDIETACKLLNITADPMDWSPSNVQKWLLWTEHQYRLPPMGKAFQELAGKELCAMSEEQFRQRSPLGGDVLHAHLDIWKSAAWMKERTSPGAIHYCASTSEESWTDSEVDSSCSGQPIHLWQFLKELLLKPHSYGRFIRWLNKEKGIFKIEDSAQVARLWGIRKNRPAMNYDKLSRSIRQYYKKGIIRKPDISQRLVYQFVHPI
Method in brief: as §1

[11] = target: T7, ETV3 (Homo sapiens, UniProt P41162-2 1-143); conditions: protein: recombinant; tags: N-terminal GST; dsDNA, one strand shown
T7 sequence: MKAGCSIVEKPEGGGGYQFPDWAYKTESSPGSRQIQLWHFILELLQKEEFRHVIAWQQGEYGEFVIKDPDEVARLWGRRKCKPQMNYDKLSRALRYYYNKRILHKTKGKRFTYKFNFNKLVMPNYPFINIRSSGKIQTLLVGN
Method in brief: as §1

In the case of GGCTTA, the binding signal [1] is reported as 1.08 fold enrichment (6-mer frequency, TF over GST control), the binding signal [2] is reported as 1.03 fold enrichment (6-mer frequency, TF over GST control) and the binding signal [3] is reported as 2.04 fold enrichment (6-mer frequency, TF over GST control). For the same sequence, the binding signal [4] was 1.16 fold enrichment (6-mer frequency, TF over GST control), the binding signal [5] was 1.14 fold enrichment (6-mer frequency, TF over GST control) and the binding signal [6] was 3.34 fold enrichment (6-mer frequency, TF over GST control). The binding signal [7] was 1.11 fold enrichment (6-mer frequency, TF over GST control), the binding signal [8] was 1.09 fold enrichment (6-mer frequency, TF over GST control) and the binding signal [9] was 1.09 fold enrichment (6-mer frequency, TF over GST control). For the same sequence, the binding signal [10] was 1.09 fold enrichment (6-mer frequency, TF over GST control) and the binding signal [11] was 1.05 fold enrichment (6-mer frequency, TF over GST control).
